Data published in PubChem BioAssay.
Active and inactive are the calls of the source. The rule behind the calls is not given here.

Assay: inhibitors of hydroxyurea-induced Chk1 phosphorylation, primary screen, imaging, HeLa, phospho-Chk1 antibody, percent positive cells (AID 1186)
Settings: hydroxyurea-induced phospho-Chk1 immunofluorescence imaging, higher = more signal

SMILES	z-score
CC(C)c1ccc(NN2C(C(O)C(C)c3ccccc3)C=CC3C(=O)N(c4ccccc4)C(=O)C32)cc1 (centres undefined)	0.545 (inactive)
CC(C)C[C@@H]1NC(=O)[C@@H]2C[C@H](C(=O)NCCCCCCNC(=O)CS)[C@H](c3ccc(O)cc3)N2C1=O	-0.265 (inactive)
COC(=O)Cn1c(C(=O)N(C)C)cc2c1C[C@H]1CN(C(=O)c3ccccc3)[C@@](Cc3ccccc3)(C(=O)OC)[C@@H]21	-0.12 (inactive)
COCCOC(=O)N1C(=O)[C@@]2(c3cc(C#CCC(C(=O)OC)C(=O)OC)ccc31)[C@H](c1ccc(O)cc1)N1[C@H](c3ccccc3)[C@H](c3ccccc3)OC(=O)[C@H]1[C@@H]2C(=O)N1CCc2cc(OC)c(OC)cc2C1	-0.0407 (inactive)
Cc1ccc(S[C@]2(C(=O)NCc3ccccc3)CC(=O)N(Cc3ccccc3C(F)(F)F)[C@@H]2c2ccc(CO)cc2I)cc1	0.225 (inactive)
O=C1C2C=CC(C(O)C3CCCCC3)N(Nc3ccccc3F)C2C(=O)N1c1ccccc1 (centres undefined)	0.0253 (inactive)
CC[C@H]1C2=C3C(CC[C@H]4C(OCc5ccc(F)cc5C(F)(F)F)OC[C@](C)([C@@H]34)N(C(=O)OC(C)(C)C)C2)C(COC(C)=O)C1COC(C)=O (some centres undefined)	0.127 (inactive)
CC1CC/C=C\[C@H]2OC34C=CCN(CCN5CCOCC5)C(=O)[C@H]3N(C(CO)C(C)C)C(=O)[C@@H]4C2C(=O)O1 (some centres undefined)	0.607 (inactive)
COC(=O)C[C@H]1O[C@]2(C(=O)N(C)c3ccccc32)[C@@H](C)[C@@H]1[Si](C)(C)c1ccccc1	-0.0412 (inactive)
O=C1O[C@@H](c2ccccc2)[C@@H](c2ccccc2)N2[C@@H](c3ccc(OCCO)cc3)[C@]3(C(=O)Nc4ccc(C#CC5=CCCCC5)cc43)[C@@H](C(=O)Nc3nc4ccccc4s3)[C@H]12	-0.176 (inactive)
CCCCN1CC=CC23O[C@@H]4/C=C\CCCOC(=O)C4[C@H]2C(=O)N(CCCCCCO)[C@@H]3C1=O (some centres undefined)	-0.624 (inactive)
COC(=O)[C@@]1(Cc2ccc(F)cc2)[C@H]2c3cc(C(=O)N(C)C)n(CCF)c3C[C@H]2CN1C(=O)c1ccccc1	-0.847 (inactive)
CCc1cccc(NC(=O)O[C@H]2[C@H](OC(=O)Nc3ccccc3-c3ccccc3)[C@H](OC(=O)Nc3ccccc3-c3ccccc3)[C@@H](OC)O[C@@H]2CO)c1	-0.36 (inactive)
C=C(COC)C(=O)CC[C@H](OC(C)=O)c1ccccc1OCCO	-0.201 (inactive)
COC(=O)C(CC#Cc1ccc2c(c1)[C@]1(C(=O)N2)[C@H](c2ccc(OCCO)cc2)N2[C@H](c3ccccc3)[C@H](c3ccccc3)OC(=O)[C@H]2[C@@H]1C(N)=O)C(=O)OC	-0.143 (inactive)
COc1ccc([Si](C)(C)[C@H]2[C@H](CC(=O)N(CCO)Cc3ccccc3)O[C@@]3(C(=O)N(Cc4cccc(N5CCCCC5=O)c4)c4ccccc43)[C@@H]2C)cc1	-0.929 (inactive)
COCCCNC(=O)[C@@]1(Cc2ccccc2I)c2ccccc2C(=O)N(Cc2ccccc2C(F)(F)F)[C@H]1c1ccc(CO)cc1	0.0894 (inactive)
CC[C@@H](O[Si](C#C[Si](C(C)C)(C(C)C)C(C)C)(C(C)C)C(C)C)c1cn([C@H](C)c2ccccc2)nn1	0.0891 (inactive)
COCCOC(=O)N1C(=O)[C@@]2(c3cc(C#CCC(C(=O)OC)C(=O)OC)ccc31)[C@H](C(=O)N1CCc3cc(OC)c(OC)cc3C1)[C@H]1C(=O)O[C@H](c3ccccc3)[C@H](c3ccccc3)N1[C@@H]2c1ccccc1OCCO	-0.182 (inactive)
CCCNC(=O)[C@@]1(Sc2ccc(C)cc2)CC(=O)N(Cc2cc(C(F)(F)F)cc(C(F)(F)F)c2)[C@@H]1c1ccc(CO)cc1	-0.0515 (inactive)
Cc1ccc(S[C@]2(C(=O)NCc3ccccc3)CC(=O)N(Cc3ccccc3Cl)[C@@H]2c2ccc(CO)cc2)cc1	0.172 (inactive)
CC1(C)OB(/C=C\CC(OC(=O)c2ccncc2)c2ccccc2)OC1(C)C (centres undefined)	0.301 (inactive)
COc1cc(Cc2cc3c(c(-c4ccccc4)n2)[Si](C(C)C)(C(C)C)OC3)cc(OC)c1OC	-0.628 (inactive)
C=CCOC(=O)[C@H]1[C@@H]2C(=O)O[C@@H](c3ccccc3)[C@@H](c3ccccc3)N2[C@@H](c2ccc(OCCOC(=O)[C@@H]3C[C@@H]4C(=O)N[C@@H](Cc5ccccc5)C(=O)N4[C@@H]3c3ccc(O)cc3)cc2)[C@]12C(=O)Nc1ccc(I)cc12	-0.272 (inactive)
